Screening data as filed in PubChem.
Cl transport mod: KCC2 (human) Cl- transport modulation; Q9H2X9; KCC2 cells, thallium flux FluoZin-2 fluorescence; B-score of Tl+ flux slope (higher = more flux/activation; lower = inhibition) at 10 µM; 2.2% of 190,000 active;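 active = thallium flux slope and its plate-corrected score both differing from the plate sample mean at a set confidence after two filtering rounds, in either direction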;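 note: slope of fluorescence scaled to starting intensity during 10 to 20 s after thallium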
ROMK mod: modulates human ROMK potassium channel activity; AID 1918; Tet-inducible ROMK, thallium flux fluorescence; actives lie on both sides; 2% of 130,000 active; B-score at 10 µM;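 active = signal ratio slope over the read window, or its plate-corrected B-score, at least 3 SD from the plate mean, either direction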;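 note: B-score of the F/F0 ratio slope over 7 to 12 s after thallium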
Target sequence (P48048 whole entry, looked up): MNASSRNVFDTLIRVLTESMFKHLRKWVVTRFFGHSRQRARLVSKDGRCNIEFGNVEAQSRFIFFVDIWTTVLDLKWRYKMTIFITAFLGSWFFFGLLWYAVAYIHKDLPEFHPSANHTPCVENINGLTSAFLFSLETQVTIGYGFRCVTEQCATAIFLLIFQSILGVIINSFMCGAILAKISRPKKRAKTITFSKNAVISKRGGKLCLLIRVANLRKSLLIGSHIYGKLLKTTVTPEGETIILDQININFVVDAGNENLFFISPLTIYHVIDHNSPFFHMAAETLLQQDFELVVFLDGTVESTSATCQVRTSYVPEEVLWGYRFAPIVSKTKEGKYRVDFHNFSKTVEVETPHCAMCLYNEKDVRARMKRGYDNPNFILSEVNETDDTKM
Insulin prom up: MIN6 insulin promoter up-regulation | 0.3% of 190,000 active | z-score at 5 µM | MIN6 insulin promoter-GFP reporter, high-content imaging; stronger effect = higher value;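 active = z-score above 3 at 5 µM with at least 500 cells counted in the well; inconclusive = wells under 500 cells, flagged as cytotoxic or low count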
INS promoter inh: TRM-6 insulin promoter activity inhibition; TRM-6 cells (human fetal islet line), insulin promoter-eGFP reporter, imaging; reporter expression induced with tamoxifen; inhibition, % at 2 µM; 0.9% of 130,000 active;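 active = inhibition above the mean plus 3 SD, with well images judged a real hit on visual review, cut at about 60% in these data, passing the limit was not always enough; inconclusive = inhibition over the cutoff but images rejected on review; inactive = inhibition not above the cutoff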
Lmaj promast: reduces viability of Leishmania major promastigotes; resazurin fluorescence viability; 9% of 200,000 active; inhibition, % at 10 µM; in the data active = inhibition above about 50%;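 note: promastigotes grown with compound for 44 hours at 28 °C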
WT yeast gro inh: growth inhibition of WT yeast, mitochondrial fusion screen; mitochondrial fusion phenotypic screen, WT strain; inhibition, % at 10 µM; 2.1% of 190,000 active; in the data active = inhibition above about 58%; tested in S. cerevisiae
Hits are given with their value; – = inactive; ? = inconclusive; · = no result given. Sampled rows, rich in hits. Any-hit rate of the full collection: about 12%.

SMILES	Cl transport mod	ROMK mod	Insulin prom up	INS promoter inh	Lmaj promast	WT yeast gro inh
COc1ccc(NC2=CC(c3ccc(OC)c(OC)c3)N(c3ccc(OC)cc3)C2=O)cc1 (centres undefined)	–	·	–	·	–	–
CCOc1cc(CNCCSc2nnnn2C)cc(Br)c1OCc1ccccc1F	·	–	–	·	–	–
CCc1ccc(N2CC(C(=O)OCC(=O)NC3CCS(=O)(=O)C3)CC2=O)cc1 (centres undefined)	–	·	–	–	–	–
Cc1ccc(-n2nc(C)c(/C=N/NC(=O)c3cccnc3)c2Cl)cc1	–	–	–	–	57	–
Cc1ccc(NC(=O)C2C(c3ccccc3)C=CC(c3ccccc3)C2C(=O)O)cc1 (centres undefined)	–	–	–	–	–	–
Cn1c(=O)c2c(nc(N/N=C/c3ccc(OC(=O)c4ccco4)cc3)n2Cc2ccccc2Cl)n(C)c1=O	–	–	–	–	55	–
CCC(=O)Nc1ccc(C(=O)NNC(=O)c2cccs2)cc1	–	·	·	–	–	–
CN=C(Nc1ccc(Br)cc1)SC1CC(=O)N(c2ccc(OC)cc2)C1=O (centres undefined)	–	–	·	–	–	–
COc1ccc(S(=O)(=O)N(CCc2ccccc2)CC(=O)N/N=C/c2ccc3c(c2)OCO3)cc1	–	–	–	–	99	–
COCCNC(=O)/C(C#N)=C/C(C)=C/c1ccccc1	–	·	–	–	73.5	–
CC(=O)c1cccc(NC(=S)NC(=O)c2ccccc2C)c1	–	–	–	–	–	–
COc1ccc(Br)cc1C(=O)Nc1cccc(C)c1	–	–	–	–	–	–
COC(=O)c1[nH]c2cc(OC)ccc2c1NC(=O)CCN1CCCC(C)(C)C1	–	–	–	·	–	–
OCCN1CCN(c2cc(-c3ccccc3)c3ccccc3n2)CC1	–	–	–	–	69	–
CC(=O)Nc1ccc(S(=O)(=O)NC2(C(F)(F)F)NC(=O)N(c3ccc(Cl)cc3)C2=O)cc1 (centres undefined)	·	–	–	·	–	–
CCOC(=O)C1=C(CC)Nc2ccccc2N/C1=N\S(=O)(=O)c1ccc2ccccc2c1	–	–	–	–	–	72
O=C(O)COCC(=O)NCc1csc2ccccc12	–	·	·	·	·	·
N=c1c(C(=O)NCc2ccc(F)cc2)cc2c(=O)n3ccccc3nc2n1Cc1cccnc1	·	–	–	–	71	–
OCCNC(=S)NCCc1ccccc1	–	–	–	–	–	–
COc1ccc(NC(=O)c2[nH]c(C)c(C(C)=O)c2C)cc1Cl	·	–	3.8	–	–	–
CN1C(N)=NC(=O)/C1=C/c1ccc(OC(F)(F)F)cc1	–	–	–	·	–	–
N/C(=N\OC(=O)CC1CCCCC1)c1cccc([N+](=O)[O-])c1	–	–	–	–	68.4	–
Cc1ccc(C)n1NC(=O)c1cccc(Cl)c1	–	·	–	–	92.4	–
CCN(CC)CCCN1C(=O)CSC1c1ccc([N+](=O)[O-])cc1 (centres undefined)	–	–	–	·	76	–
COc1cccc(-c2nc(-c3ccc4c(c3)-c3ccccc3S4(=O)=O)c(-c3ccccc3)[nH]2)c1OC	–	·	–	–	57	–
SMILES	Cl transport mod	ROMK mod	Insulin prom up	INS promoter inh	Lmaj promast	WT yeast gro inh
COc1ccc(NC(=O)CSc2cccc3cccnc23)c(OC)c1	–	–	–	–	–	–
CCOC(=O)c1cc(C#N)c(N2CCCC2)nc1-c1ccccc1	–	·	–	–	–	–
COc1ccc(C(=O)Nc2cccc([N+](=O)[O-])c2)cc1Br	–	·	·	–	–	·
COc1ccc(S(=O)(=O)N2CCCN(S(=O)(=O)c3ccc(OC)c(C)c3)CC2)cc1C	–	·	–	–	–	–
CS(=O)(=O)N(CCc1ccccc1)CC(=O)N1CCN(Cc2ccc3c(c2)OCO3)CC1	–	–	–	–	–	–
Cc1ccc2c(c1)C(=O)CC1(CCCCCC1)O2	–	·	–	·	·	·
CCC(C)(C)n1nnnc1C(c1ccncc1)N1CCN(c2cccc(OC)c2)CC1 (centres undefined)	·	·	–	–	54	–
CC1CCC(C(C)C)C(OC(=O)COC(=O)c2cccn2C)C1 (centres undefined)	–	·	–	–	–	74
Fc1ccc(C(c2nnnn2C2CCCC2)N2CCc3ccccc32)cc1 (centres undefined)	·	·	–	–	–	–
O=C(/C=C/c1ccc(Cl)cc1Cl)N(Cc1ccccc1)C1CCS(=O)(=O)C1 (centres undefined)	–	–	–	–	84	–
CCN(CC)S(=O)(=O)c1cccc(NC(=O)c2cc3ccccc3o2)c1	–	·	–	–	80.9	–
COc1ccccc1C(O)(C(=O)NNc1cccc(C)c1)c1ccccc1OC	–	–	–	–	–	–
COc1ccc(N=C2SC(CC(=O)Nc3cccc(Cl)c3)C(=O)N2Cc2ccco2)cc1 (centres undefined)	–	–	–	–	98	–
